# From PubChem BioAssay
# Many of the other results were omitted from the sample, so hits are more common in it than they were.
# RVFV N-RNA FP: RVFV nucleocapsid-RNA interaction inhibition. RVFV N-RNA binding, fluorescence polarization; hits give low values. % bound, % (no concentration beside the values). 20,000 tested, 0.1% active. AID 651828; in the data active means % bound below about 75%
# Target sequence (P21700 whole entry, looked up): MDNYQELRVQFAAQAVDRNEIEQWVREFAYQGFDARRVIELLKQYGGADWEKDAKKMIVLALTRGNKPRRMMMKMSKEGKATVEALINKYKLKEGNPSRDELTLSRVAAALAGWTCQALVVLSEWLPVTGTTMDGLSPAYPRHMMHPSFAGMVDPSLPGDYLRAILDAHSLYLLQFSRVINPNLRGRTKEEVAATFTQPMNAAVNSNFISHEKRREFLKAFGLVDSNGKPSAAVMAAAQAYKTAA
# Active calls of the source: *; ! = not confirmed by another sample.
SMILES,RVFV N-RNA FP
CC(=O)Oc1cccc(C(=O)NC2CCCCC2)c1,93
CC1(C)Cc2c(sc3nc(NCCCO)[nH]c(=O)c23)CO1,93
Cc1ccc(CC(=O)NCCN(C)C)cc1,97
CCCC(=O)ON1C(=O)c2cccc3cccc(c23)C1=O,98
COc1c(C(=O)NC(=S)NCc2ccco2)cc2ccccc2c1Br,98
NC(=O)CSc1nc2ccc(Cl)cc2[nH]1,100
C=CCN(CC=C)S(=O)(=O)c1ccc(C(=O)N2CC(C)CC(C)C2)cc1 (stereo not drawn),86
O=C(CSc1ccccc1)N/N=C/c1ccccc1O,89
Cc1ccc(C(=O)Nc2cccc(N3CCCC3)c2)cc1,91
COc1ccc(/C(C)=N/NC(=O)CC2(C)OCCO2)c(OC)c1,100
CCN(CC)CCNC(=O)c1c(C)[nH]c(/C=C2\C(=O)Nc3ccc(Cl)cc32)c1C,109
O=C(c1cccnc1)N1CCC2(CC1)OCCO2,92
Cc1noc(C)c1C(=O)O/N=C(/c1cccs1)C(C)(C)C,101
Cc1cccn2cc(CNC(=O)COc3ccccc3)nc12,89
CCOCC(=O)Nc1c(C(=O)Nc2ccc(F)c(F)c2)oc2ccccc12,101
CC(C)(C)C(=O)Oc1ccc(Br)cc1,110
CC1(C)CC(=O)c2sc(NC(=O)c3ccc(S(C)(=O)=O)cc3)nc2C1,94
Cc1ccc(S(=O)(=O)CCC(=O)Nc2ccc(S(N)(=O)=O)cc2)cc1,90
O=C(O)c1ccc2c3c(cccc13)C(=O)N(c1ccccc1O)C2=O,97
CCOc1cccc(OCCOc2ccc(F)cc2)c1,108
Cc1cc(/C=C(/C#N)C(=O)NC2CCCCC2)c(C)n1-c1ccc(I)cc1,87
CCCc1cnc2c(c1SCC(=O)NCc1ccc(F)cc1)c(=O)n(C)c(=O)n2C,100
Cc1ccc2nc(SCc3ccccc3C#N)[nH]c2c1,102
COc1cccc2cc(C(=O)N3CCN=C3c3ccccc3)c(=O)oc12,99
CCOc1cc(C(=O)n2cc(C)cn2)cc(OCC)c1OCC,92
SMILES,RVFV N-RNA FP
CN=c1nc(-c2ccccc2)n(-c2ccccc2)s1,50*
CCC(C)c1ccc(OCC(=O)Nc2ccc(NC(=O)c3ccco3)cc2)cc1 (stereo not drawn),95
NNC(=O)C1CCN(c2ncc(C(F)(F)F)cc2Cl)CC1,95
O=C(CCCN1CCC2(CC1)C(=O)NCN2c1ccccc1)c1ccc(F)cc1,56*!
O=c1ccnc(SCc2cccc(Cl)c2)[nH]1,94
O=c1c2cccnc2ncn1CCCN1CCOCC1,86
c1ccc(CSc2nnc3ccc(-c4ccc5c(c4)OCO5)nn23)nc1,95
N/C(=N/c1nc(-c2ccccc2)cc(=O)[nH]1)Nc1ccccc1,95
Cc1ccc(/C=N/NC(=O)C2CC23CCC3)cc1 (stereo not drawn),99
Cc1nnc(SCCCn2c(N3CC(C)OC(C)C3)nc3c2c(=O)[nH]c(=O)n3C)s1 (stereo not drawn),86
OCC(O)CN=Cc1c(O)[nH]c2ccccc12 (stereo not drawn),92
Cc1c(C(=O)N(C)Cc2ccccc2)sc2nc(-c3ccccc3)cn12,99
COc1ccc(C2=CC(=O)C=CC2=O)cc1,52*
CN(C)c1ccc(C2NN(Cc3ccccc3)C3C(=O)N(C4CCCCC4)C(=O)C23)cc1 (stereo not drawn),94
COc1cc2ncn(-c3cc(OCc4ccc(S(C)(=O)=O)cc4)c(C(N)=O)s3)c2cc1OC,100
Cn1nc(-c2ccc(S(=O)(=O)NCc3ccco3)s2)cc1C(F)(F)F,103
O=C(CSc1cn(Cc2ccccc2)c2ccccc12)NCc1ccco1,95
NC(=O)NC(=O)CC1Sc2ccccc2NC1=O (stereo not drawn),99
Cc1csc2nc(SCCC(=O)Nc3ccccc3)[nH]c(=O)c12,97
COc1ccc(/C=N/N=C2\CC(C)(C)Cc3n[nH]c(=O)cc32)cc1OC,85
NC(=O)CC(=O)NC12CC3CC(CC(C3)C1)C2,98
C=CCn1c(C(O)c2ccccc2)n[nH]c1=S (stereo not drawn),99
CS(=O)(=O)Nc1nnc(SCCCc2ccccc2)s1,92
CCOC(=O)c1c(C)[nH]c(/C=C2\C(=O)Nc3ccccc32)c1C,12*
Cc1c(C(=O)Nc2ccc(S(N)(=O)=O)cc2)oc2ccccc12,100
SMILES,RVFV N-RNA FP
O=C1CC(c2ccc(F)cc2)CC2=C1C(c1ccccc1)N=C(Nc1nc3ccccc3o1)N2 (stereo not drawn),96
C=CCN=Cc1c(O)[nH]c2ccccc12,94
CCOC(=O)/C(C#N)=C/c1ccc(-c2cccs2)s1,19*
Cn1c(=O)c2c(nc3oc(C(C)(C)C)cn32)n(C)c1=O,109
N#CC(C#N)=Cc1ccc(-c2cccs2)s1,86
O=C(COC(=O)c1ccco1)c1ccc(OC(=O)c2ccccc2)cc1,101
Cc1ccc(-c2nc3scc(CCNS(=O)(=O)N(C)C)n3n2)cc1,98
CCSc1nnc(-c2ccccc2)n1-c1ccccc1,98
O=C1/C(=C/c2ccccc2)Oc2c1ccc(O)c2CN1CCCC1,106
CCN(C1CCS(=O)(=O)C1)S(=O)(=O)c1ccccc1 (stereo not drawn),95
CC(C)C(=O)N1C(=O)c2cccc3c(S(=O)(=O)N(C)C)ccc1c23,97
O=C(Nc1nc(-c2ccc3c(c2)OCCO3)cs1)c1ccc(Br)s1,99
COc1ccc(C2CC(c3nc4ccccc4[nH]3)=NN2C(=O)c2ccc(Br)o2)cc1 (stereo not drawn),98
O=C1NC(=Nc2ccccc2O)CS1,97
CC(C)(C)c1cccc(OCCON2C(=O)CCC2=O)c1,98
CCc1noc(C)c1C(=O)NCCN(C)C,104
OCCN=Cc1[nH]c2ccccc2c1O,55*
OCCNC(=S)NC1CC1,94
CC(C)(C)c1cc2nc(C(F)(F)F)cc(N3CCN(C(=O)Nc4ccccc4)CC3)n2n1,97
CCC(C)NS(=O)(=O)c1ccc(F)c(OC)c1 (stereo not drawn),106
Clc1ccc2c(c1)NNc1nncn1-2,93
FC(F)(F)c1[nH]ncc1-c1nnnn1-c1ccccc1,93
